Reference: PubChem BioAssay (Tox21)
Inconclusive results are not listed. A number with no mark means an inactive call. Calls of active or inactive are those of the source. Calls follow the shape of the dose curve; as a rule, active = well fitted cell-killing curve with a large enough effect in the repeat runs; inconclusive = weak or mixed curves, or effect the other way; inactive = flat fitted curve, though single readings scatter.

Assay: cAMP Responsive Elements (CRE) small molecule antagonists, cell-based qHTS assay: qHTS cell viability counter screen (AID 2060913); also: nearly all actives have a fitted effect of over 40% in size
Conditions: CRE-bla HEK293T viability, CellTiter-Glo luminescence, 5 h; series mostly up to 92.4 µM; viability change, negative = cytotoxic: at the top concentration
Procedure, shortened: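 Cytotoxicity counter screen multiplexed with the CRE-bla antagonist read: HEK293T cells in DMEM with dialyzed FBS and 25 mM HEPES were treated 3 hrs under 0.25 uM final NKH477, then viability measured by CellTiter-Glo luminescence.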
% is scaled to controls: 0 for no effect and ±100 for the full control effect.

SMILES	viability change, negative = cytotoxic	Potency
CCOc1cccc(N)c1	2.01%	
CC(=O)[C@H]1CC[C@H]2[C@@H]3C=CC4=CC(=O)CC[C@@]4(C)[C@@H]3CC[C@]12C	-12.2% [at 42.5 µM]	
Brc1nc2ccccc2s1		inactive
CCCCCCCCOC(=O)c1ccc(O)cc1		inactive
NS(=O)(=O)c1cc(-c2nn[nH]n2)c(NCc2cccs2)cc1Cl	5.65% [at 42.5 µM]	
CCCOc1ccc(C(=O)OCCN(CC)CC)cc1N	-0.615% [at 42.5 µM]	
CCCCCCCCc1ccc(S(=O)(=O)O)cc1	-6.12%	
CN1CCN(CC(=O)N2c3ccccc3C(=O)Nc3cccnc32)CC1	8.13% [at 8.39 µM]	
Oc1cc2c(cc1O)[C@H]1c3ccc(O)c(O)c3OC[C@@]1(O)C2	17.9%	
Nc1ccc2cc3ccccc3cc2c1		inactive
C[Si](NC1CCCCC1)(NC1CCCCC1)NC1CCCCC1	-10.2%	
COC[C@H](c1ccc(C(F)(F)F)cc1)N1CCN(C2(C)CCN(C(=O)c3c(C)ncnc3C)CC2)C[C@H]1C	-0.315% [at 42.5 µM]	
CC(COc1ccc(C(C)(C)C)cc1)OS(=O)OCCCl (centres undefined)	2.62%	
CC(=O)O[C@]1(C(C)=O)CC[C@H]2[C@@H]3C[C@H](C)C4=CC(=O)CC[C@]4(C)[C@H]3CC[C@@]21C		inactive
O=C(c1ccc(Cl)cc1)c1ccc(Cl)cc1	-5.75%	
CC(C)(C)CC(C)(C)c1ccc(O)c(-n2nc3ccccc3n2)c1		inactive
C[C@H](CCC(=O)O)[C@H]1CC[C@H]2[C@@H]3C(=O)C[C@@H]4CC(=O)CC[C@]4(C)[C@H]3CC(=O)[C@]12C	0.602% [at 42.5 µM]	
FC(F)(F)C(F)(F)C(F)(F)C(F)(F)CCI	2.31% [at 42.5 µM]	
CO[C@@]1(NC(=O)Cc2cccs2)C(=O)N2C(C(=O)O)=C(COC(N)=O)CS[C@@H]21	-0.205% [at 42.5 µM]	
COc1cccc(Br)c1	9.47%	

SMILES	viability change, negative = cytotoxic	Potency
CCN(Cc1cccc(S(=O)(=O)O)c1)c1ccc(C(=C2C=CC(=[N+](CC)Cc3cccc(S(=O)(=O)[O-])c3)C=C2)c2ccccc2)cc1	4.52% [at 42.5 µM]	
Brc1ccc(Br)c(Br)c1		inactive
CN[C@@H]1[C@@H](O)[C@@H](O[C@@H]2[C@H](O)[C@H](O[C@H]3OC(CN)=CC[C@H]3N)[C@@H](N)C[C@H]2N)OCC1(C)O (some centres undefined)	-4.48% [at 42.5 µM]	
CCOc1ccc2ccccc2c1C(=O)N[C@@H]1C(=O)N2[C@@H]1SC(C)(C)[C@@H]2C(=O)O	1.78% [at 42.5 µM]	
CC[C@]1(O)C[C@H]2CN(CCc3c([nH]c4ccccc34)[C@@](C(=O)OC)(c3cc4c(cc3OC)N(C=O)[C@H]3[C@@](O)(C(=O)OC)[C@H](OC(C)=O)[C@]5(CC)C=CCN6CC[C@]43[C@@H]65)C2)C1	1.22% [at 42.5 µM]	
CC1=C(CC(=O)O)c2cc(F)ccc2/C1=C\c1ccc(S(C)(=O)=O)cc1	12.8% [at 42.5 µM]	
CC(C)C[C@@H](N)C(=O)O	3.57% [at 18.9 µM]	
CC(C)C[C@H](NC(=O)OCC1c2ccccc2-c2ccccc21)C(=O)O	-1.5%	
O=Cc1cccc(Br)c1	-10.1%	
C/C=C/C=N/NC(=O)c1ccncc1	3.06% [at 42.5 µM]	
Clc1cc(Cl)cc(Cl)c1	8.74%	
Cc1ccc(O)c(C(=O)c2ccccc2)c1	-15.4%	
CCCC1CCC(=O)O1 (centres undefined)	1.36%	
C/C=C/C=C/CCCCCCCO	10.6%	
OCCN1CCNCC1		inactive
C=C(C)C(=O)OCCN(CC)CC	0.0675%	
CC1=NC(C)OC1C (centres undefined)	9.36%	
CN(C)[C@@H](CCOc1cccc2ccccc12)c1ccccc1	-16.2% [at 42.5 µM]	
Nc1ccc([N+](=O)[O-])c(C(F)(F)F)c1	10.2% [at 42.5 µM]	
